Results on 83 molecules are retold here after article PMC4336329 (PLoS ONE, 2015).

Out of some 310,000 compounds screened, about 14,000 (4.5%) showed an effect of 50% or more. The effect is printed as a negative number. The full list was thinned out, with strong results kept by preference.
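Further: peak tail current of the secondary pulse compared with the same well before compound.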

Chain of human ether-à-go-go-related gene (hERG) potassium channel (Q12809 whole entry, looked up): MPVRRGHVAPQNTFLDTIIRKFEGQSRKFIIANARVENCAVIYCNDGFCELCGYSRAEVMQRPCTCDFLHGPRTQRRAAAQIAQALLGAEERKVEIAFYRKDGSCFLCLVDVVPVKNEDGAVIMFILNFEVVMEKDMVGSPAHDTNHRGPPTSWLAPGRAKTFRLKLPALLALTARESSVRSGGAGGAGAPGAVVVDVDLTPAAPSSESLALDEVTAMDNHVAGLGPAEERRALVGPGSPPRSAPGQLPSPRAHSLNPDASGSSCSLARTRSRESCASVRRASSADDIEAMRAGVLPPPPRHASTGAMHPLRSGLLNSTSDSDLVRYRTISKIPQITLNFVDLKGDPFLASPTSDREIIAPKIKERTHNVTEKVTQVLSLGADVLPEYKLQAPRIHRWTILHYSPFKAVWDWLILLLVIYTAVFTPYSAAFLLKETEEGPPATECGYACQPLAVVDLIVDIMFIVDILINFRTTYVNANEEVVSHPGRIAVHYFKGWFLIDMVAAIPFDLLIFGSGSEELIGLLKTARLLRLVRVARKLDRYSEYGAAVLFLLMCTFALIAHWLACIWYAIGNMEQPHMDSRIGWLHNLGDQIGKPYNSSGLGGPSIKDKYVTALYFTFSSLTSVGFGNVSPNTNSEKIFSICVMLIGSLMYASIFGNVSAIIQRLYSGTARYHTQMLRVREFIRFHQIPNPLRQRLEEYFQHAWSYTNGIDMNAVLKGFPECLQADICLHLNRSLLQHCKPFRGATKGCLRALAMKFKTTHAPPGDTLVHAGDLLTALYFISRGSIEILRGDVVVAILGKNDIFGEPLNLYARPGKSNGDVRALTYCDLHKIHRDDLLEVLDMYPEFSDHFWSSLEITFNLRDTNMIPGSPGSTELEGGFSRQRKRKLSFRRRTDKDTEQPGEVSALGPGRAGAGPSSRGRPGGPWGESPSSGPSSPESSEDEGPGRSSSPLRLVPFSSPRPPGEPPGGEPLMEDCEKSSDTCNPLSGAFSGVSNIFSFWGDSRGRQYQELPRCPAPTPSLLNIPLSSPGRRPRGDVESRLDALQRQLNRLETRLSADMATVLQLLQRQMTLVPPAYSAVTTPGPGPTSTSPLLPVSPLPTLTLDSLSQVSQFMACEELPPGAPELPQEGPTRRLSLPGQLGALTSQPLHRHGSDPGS

This assay concerns the target human ether-à-go-go-related gene (hERG) potassium channel (human, UniProt Q12809). Description: primary screen, population patch clamp on CHO cells stably expressing hERG; higher = less effect of the substance.
On to `Cl.O=C(CNC1=NCCC1)c1ccc(Cl)cc1`, for which the “hERG current change (%, negative = inhibition) at 10uM” value is -12.2%. As to `Cc1ccc(CN2CCN(Cc3cn(C)nc3-c3ccccc3)CC2CCO)o1` (centres unmarked), the “hERG current change (%, negative = inhibition) at 10uM” value was 1.84%. With `COc1ccccc1N1CCN(Cc2ccc(Br)cc2)CC1.O=C(O)C(=O)O` the figure was -70.3%. The same measure for `CCOc1cc(-c2sc(Nc3ccc(CC)cc3)n[n+]2-c2ccccc2)ccc1OC.[Cl-]`: -78.7%; for `CCCCCCn1c(=O)c(C(=O)Nc2nnc(C)s2)c(O)c2ccccc21`: -1.74%. Consider `CN(C)CCNC(=O)c1ccc2c(c1)NC(=O)c1ccccc1S2`, for which the “hERG current change (%, negative = inhibition) at 10uM” value was 17.3%.

For the molecule `O=C(Nc1nccs1)c1ccc(Cl)cc1[N+](=O)[O-]`, the “hERG current change (%, negative = inhibition) at 10uM” value is given as -9.1%. With `Cc1c(/C=N\NC(=O)C2(C)CC2(Cl)Cl)cnn1C` (centres unmarked) the figure was 5.55%.

Turning to `CCOC(=O)N1CCN(C(=O)c2ccc(NS(=O)(=O)c3ccc(F)cc3)cc2)CC1`, the “hERG current change (%, negative = inhibition) at 10uM” value is listed as -1.81%.

For the molecule `COc1cc(OC)c(CN2CCc3c([nH]c4ccccc34)C2)cc1Br`, the “hERG current change (%, negative = inhibition) at 10uM” value is -54.9%. With `COc1ccc(CNC(=O)COC(=O)c2[nH]c(C)c(C(C)=O)c2C)cc1OC` the figure was 1.28%; with `O=C(CN1CCC(n2nnc3cc(F)ccc32)CC1)Nc1ccccc1N1CCOCC1`, -66.6%; with `CCOc1ccc(NC(=O)CCSc2ccc(C)cc2)cc1`, 8.63%. Consider `CCOC(=O)c1ccc(NC(=O)c2nc[nH]c2C(=O)NCC(=O)OC(C)(C)C)cc1`, for which the “hERG current change (%, negative = inhibition) at 10uM” value is reported as 19.5%.

For `CCCN(CCC)CCCNC(=O)c1cn(-c2ccc(OC)cc2)c(=O)c2ccccc12`, the “hERG current change (%, negative = inhibition) at 10uM” value was -48%. Turning to `O=c1[nH]c(=O)n(CCC2=CCCCC2)c(O)c1C=NC1CCN(Cc2ccccc2)CC1`, the “hERG current change (%, negative = inhibition) at 10uM” value is on record as -58.6%. With `CCN(CC(=O)Nc1ccc(Cl)c(C(F)(F)F)c1)CC(=O)NC1CCS(=O)(=O)C1` (centres unmarked) the figure was -13.2%; with `c1ccc2c3c([nH]c2c1)C(C1CCCCC1)N(Cc1ncc[nH]1)CC3` (centres unmarked), -39.5%; with `CC(=O)c1ccc(OCC(=O)N2CCCC(N3CCN(c4ccccc4C)CC3)C2)cc1` (centres unmarked), -75.2%. For the molecule `CCOc1c(Cl)cc(CNc2ccc(S(N)(=O)=O)cc2)cc1OC`, the “hERG current change (%, negative = inhibition) at 10uM” value came out at -3.11%. For the molecule `Cc1ccc(-c2cc(C(=O)N3CCN(C(=O)c4ccco4)CC3)[nH]n2)cc1C`, the “hERG current change (%, negative = inhibition) at 10uM” value is listed as 5.83%. With `Cc1ccc(NC(=O)c2ccc3nccnc3c2)c(C)c1` the figure was -2.58%; with `CC(C)NC(=O)c1cc(-c2cccs2)on1`, -4.89%. With `O=C(O)c1ccc(OCC(O)Cn2c3ccccc3c3ccccc32)cc1` (centres unmarked) the figure was -18.5%; with `O=C(NCC1CCCN(C2Cc3ccccc3C2)C1)c1cccs1` (centres unmarked), -40.7%. In the case of `CCOC(=O)N1CCC(NC(=O)CC2C(=O)NCCN2Cc2ccccc2)CC1` (centres unmarked), the “hERG current change (%, negative = inhibition) at 10uM” value is recorded as -1.48%. With `CCN(CC)S(=O)(=O)c1ccc(OC)c(NS(=O)(=O)c2ccc(F)cc2)c1` the figure was -10.5%. In the case of `Cc1ccc(C(=O)NNC(=O)c2ccc(-n3cncn3)c([N+](=O)[O-])c2)cc1`, the “hERG current change (%, negative = inhibition) at 10uM” value was 12.2%. The same measure for `O=C1NC(=O)C(=Cc2csc3ccccc23)C(=O)N1`: 7.68%; for `COc1ccc(Cn2c(=S)[nH]c3cc(C(=O)NCCCN4CCOCC4)ccc3c2=O)cc1`: 24.1%.

Regarding `COC(=O)c1cc(S(=O)(=O)NCC2CCN(CCc3cccs3)CC2)c[nH]1`, the “hERG current change (%, negative = inhibition) at 10uM” value is on record as -51.1%.

For the molecule `CC(=O)c1cnc2n(c1=O)CCS2`, the “hERG current change (%, negative = inhibition) at 10uM” value was 27.8%.

As to `CC1(C)Oc2ccc3ccc(=O)oc3c2C(/C=N/O)=C1Cl`, the “hERG current change (%, negative = inhibition) at 10uM” value is given as 14.7%. With `O=C(NCc1nc2ccccc2[nH]1)C1=C[C@@H](c2ccc(Br)cc2)C[C@@H](OCCCCO)O1` the figure was -65.9%; with `Cc1cccc(NC(=O)CCc2nc3sc4c(c3c(=O)[nH]2)CCCC4)c1`, 10.8%. The same measure for `N#CC1(c2ccccc2)CCCN1C(=O)c1ccc(Br)cc1` (centres unmarked): -8.79%; for `COc1ccc(C2=CC(=O)CC(c3ccc(F)cc3)C2)cn1` (centres unmarked): -61.1%. Take `Cc1csc(NC(=O)c2ccc(Cl)cc2[N+](=O)[O-])n1`: the “hERG current change (%, negative = inhibition) at 10uM” value is -64.8%. The same measure for `O=C(CNC(=O)Cc1ccccc1)NCC(=O)OCc1ccc(C(=O)c2ccccc2)cc1`: -5.33%; for `O=C(c1ccco1)N1N=C(c2ccc(Br)cc2)CC1c1ccco1` (centres unmarked): 18.5%; for `Cc1noc(C)c1COc1ccc(C(=O)OCc2nnc(-c3ccc(Cl)cc3)o2)cc1`: 10.1%. With `Cc1ccc2c(c1)C1CN(C)CCC1N2C(=O)Cn1nnc(-c2ccccc2F)n1` (centres unmarked) the figure was -60.1%; with `Cc1ccc(S(=O)(=O)Nc2cc(C)on2)cc1`, 15.4%; with `N#CC[N+]1(CCCNP2(=O)C=C(c3ccccc3)OC(c3ccccc3)=C2)CCOCC1.[Cl-]`, -63.5%. With `CN(CC(=O)Nc1ccc(Cl)cc1)C(=O)CNC(=O)Cc1cccc2ccccc12` the figure was 20.1%; with `Cc1cc(=O)n2nc(N3CCC(C(=O)NCc4cccc(Cl)c4)CC3)sc2n1`, -43.7%; with `Cc1cc(-c2ccc(C)c(S(=O)(=O)NCc3ccc(Br)cc3)c2)on1`, -31%.

For `O=C(CN1CCCC1)Nc1cc(C(F)(F)F)ccc1Cl`, the “hERG current change (%, negative = inhibition) at 10uM” value was determined as 2.22%.

Regarding `CCS(=O)(=O)Nc1cccc(C2=NN(C(=O)c3ccco3)C(c3ccco3)C2)c1` (centres unmarked), the “hERG current change (%, negative = inhibition) at 10uM” value is on record as -4.98%. On to `C/C(=C\c1ccccc1)CN1CCN(c2ccccc2)CC1`, for which the “hERG current change (%, negative = inhibition) at 10uM” value is on record as -3.31%. The same measure for `CCCCNC(=O)C1CCN(c2nc(C)cc(C)n2)CC1`: 17%; for `CCN(CC)C(=O)c1cc2c(=O)n3cccc(C)c3nc2s1`: 15.5%; for `COC(=O)C1=C(C(=O)c2ccccc2)C(c2cccs2)n2nnnc2N1` (centres unmarked): 19.8%. With `COc1ccc(NC(=O)COC(=O)[C@@H]2CCCN2S(=O)(=O)c2ccccc2F)c(OC)c1` the figure was -18.2%; with `O=C(CCC1CCCN(Cc2ccc3c(c2)OCCO3)C1)NCc1ccccc1F` (centres unmarked), -24.2%. With `O=C(C1COc2ccccc2O1)N1CCN(c2ccccc2O)CC1` (centres unmarked) the figure was -12.5%; with `CCCn1c(SCC(=O)Nc2cccc(C(=O)OC)c2)nnc1-c1cccnc1`, -42%. Consider `COc1ccc(OCc2cccc(C(=O)Nc3ccc(CN4CCCCC4)cc3)c2)cc1`, for which the “hERG current change (%, negative = inhibition) at 10uM” value was -72.8%. As to `O=C(c1ccc(Br)o1)N1CCN(C/C=C/c2ccccc2)CC1`, the “hERG current change (%, negative = inhibition) at 10uM” value is reported as -61.8%.

For `CC(C)COc1ccc(C(=O)N2C(=O)c3ccc(N)cc3C2=O)cc1`, the “hERG current change (%, negative = inhibition) at 10uM” value stood at 4.32%. Turning to `O=C(CCC(=O)N1CCCC(Nc2ccccc2)C1)c1ccc(F)cc1` (centres unmarked), the “hERG current change (%, negative = inhibition) at 10uM” value is on record as -8.8%. Regarding `COc1ccccc1N(CC(=O)NCCSc1ccc(Cl)cc1)S(C)(=O)=O`, the “hERG current change (%, negative = inhibition) at 10uM” value was -6.87%. The same measure for `Cc1nc2c(-c3ccc(F)cc3)c(C)nn2c(C)c1CCC(=O)Nc1ccccc1F`: -10.7%; for `Cc1ccc(/C=C/C(=O)Nc2nnc(SCc3ccc(C#N)cc3)s2)o1`: -11%; for `CCn1c(=O)c2ccccc2n(Cc2cccc([N+](=O)[O-])c2)c1=O`: 15.3%. With `CN(CC(=O)O/N=C(\N)c1ccccn1)S(=O)(=O)c1ccccc1` the figure was -4.98%.

Regarding `Cc1ccc(-c2nnc(N)o2)cc1`, the “hERG current change (%, negative = inhibition) at 10uM” value came to 9.43%. The same measure for `CCOC(=O)c1ccc(NC(=O)CC2C(=O)N(c3ccccc3)C(=O)N2CCCOC)cc1` (centres unmarked): -4.49%; for `Cc1ccc(C)c(S(=O)(=O)NCC(=O)Nc2ccc3c(c2)OCO3)c1`: 3.55%. On to `O=S(=O)(c1ccccc1)c1nc(-c2ccccc2)oc1N1CCCC1`, for which the “hERG current change (%, negative = inhibition) at 10uM” value was 8.44%. With `N#Cc1ccc(Oc2ccc(NC(=O)C3CC=CCC3C(=O)O)cc2)cc1` (centres unmarked) the figure was 12.9%; with `O=c1c2ccccc2ncn1C1CCCCC1`, -19.4%; with `CCOC(=O)Cn1cnc2c(C#N)c3n(c2c1=O)CCCCC3`, -9.52%. On to `Cn1c(=O)c2c(SCc3ccccn3)nc(CC(C)(C)C)nc2n(C)c1=O`, for which the “hERG current change (%, negative = inhibition) at 10uM” value is listed as -79.4%. With `CCOc1ccc(N/C(=N/c2nc(C)cc(C)n2)NC(C)=O)cc1` the figure was -12.2%; with `CC(=O)Nc1ccc(NC(=O)CSc2nnc3ccc(-c4cccnc4)nn23)cc1`, 19.8%; with `O=C(C1=C(O)C(=O)N(CCN2CCOCC2)C1c1ccc(Cl)cc1)c1cc2ccccc2o1` (centres unmarked), 10.3%.

On to `O=C(CCc1nnc2ccc(NCc3ccc(F)cc3)nn12)NC1CCCC1`, for which the “hERG current change (%, negative = inhibition) at 10uM” value was -0.461%.

On to `CN(C)S(=O)(=O)c1cccc(C(=O)Nc2cc(Cl)cc(Cl)c2)c1`, for which the “hERG current change (%, negative = inhibition) at 10uM” value is given as 4.25%.

On to `CC1CN(Cc2nc3c(c(=O)n(C)c(=O)n3C)n2Cc2cccc(Cl)c2)CC(C)O1` (centres unmarked), for which the “hERG current change (%, negative = inhibition) at 10uM” value is recorded as -14.2%. As to `Cc1ccc2c(c1)N(C(=O)CCC(=O)NCc1cccc(F)c1)CCO2`, the “hERG current change (%, negative = inhibition) at 10uM” value is reported as -5.21%.

For the molecule `CC(C)(C)NC(=O)C(c1cccs1)N(Cc1ccco1)C(=O)c1csnn1` (centres unmarked), the “hERG current change (%, negative = inhibition) at 10uM” value was -1.46%. Regarding `Cc1noc(C)c1COc1cccc(C(=O)OC(C)C(=O)Nc2c(C)n(C)n(-c3ccccc3)c2=O)c1` (centres unmarked), the “hERG current change (%, negative = inhibition) at 10uM” value is 4.8%.
